The test system of assay [1] is WaGa. The assay is described as follows: qHTS assay to identify novel small-molecules to repurpose for Merkel cell carcinoma treatment (AID 1296009). Also: nearly all actives have a fitted effect of over 60% in size. Also: potency is read from the fitted curve at half-maximal effect. The following applies: MCC and control cell lines, CellTiter-Glo viability, 72 h; series mostly up to 46 µM. In a few lines: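 After compound transfer in DMSO, plates were kept 72 hr at 37 degree celsius. Luminescent ATP signal from CellTiter-Glo served as viability measure, normalized against DMSO and no-cell controls.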

The test system of assay [2] is C33A. The assay is described as follows: Primary qHTS to identify gynecologic anti-cancer compounds using libraries of approved drugs and bioactive compounds (AID 1345084). Also: nearly all actives have a fitted effect of over 55% in size. Also: potency is read from the fitted curve at half-maximal effect. The following applies: Gynecologic cancer cell panel viability, ATPlite luminescence, 48 h; series mostly up to 57.5 µM. In a few lines: (§1)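 ATP-based viability (ATPlite), 1,000 cells/well, 16 h pre-incubation, 48 h compound at 37 C, 5% CO2, 15 min RT before read.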
A general note: Quantitative high-throughput screening tests each substance at several concentrations.

In assay [3] the test system is CAOV3. The description is as above. The following applies: Gynecologic cancer cell panel viability, ATPlite luminescence, 48 h; series mostly up to 57.5 µM. Summed up:
as §1
For orientation: Cellular ATP, detected with luciferase, serves as a proxy for viable cell number.

In assay [4] the test system is CASKI. The description is as above. The following applies: Gynecologic cancer cell panel viability, ATPlite luminescence, 48 h; series mostly up to 57.5 µM. In a few lines:
as §1

Assay [5] has as its system Es-2. The description is as above. The settings on record: Gynecologic cancer cell panel viability, ATPlite luminescence, 48 h; series mostly up to 57.5 µM. In a few lines:
as §1

In assay [6] the test system is HeLa. The description is as above. The settings on record: Gynecologic cancer cell panel viability, ATPlite luminescence, 48 h; series mostly up to 57.5 µM. Summed up:
as §1

Assay [7] has as its system Hek293T. Described as above. The following applies: Gynecologic cancer cell panel viability, ATPlite luminescence, 48 h, control line for the selectivity index; series mostly up to 57.5 µM. In a few lines: as §1
The test system of assay [8] is JEG-3. Described as above. The settings on record: Gynecologic cancer cell panel viability, ATPlite luminescence, 48 h; series mostly up to 57.5 µM. Summed up:
as §1

The subject of assay [9] is OV90. The description is as above. The settings on record: Gynecologic cancer cell panel viability, ATPlite luminescence, 48 h; series mostly up to 57.5 µM. In a few lines: as §1
Assay [10] deals with PA-1. Described as above. The following applies: Gynecologic cancer cell panel viability, ATPlite luminescence, 48 h; series mostly up to 57.5 µM. In a few lines:
as §1

The test system of assay [11] is SKOV3. The description is as above. The following applies: Gynecologic cancer cell panel viability, ATPlite luminescence, 48 h; series mostly up to 57.5 µM. Summed up:
as §1

Assay [12] concerns Tov-21-G. Described as above. The settings on record: Gynecologic cancer cell panel viability, ATPlite luminescence, 48 h; series mostly up to 57.5 µM. Summed up:
as §1

The test system of assay [13] is Tov112D. The description is as above. The following applies: Gynecologic cancer cell panel viability, ATPlite luminescence, 48 h; series mostly up to 57.5 µM. Summed up: as §1
A short description of assay [14]: Drug repurposing screens with cells derived from glioblastoma tumor samples (AID 1345199). Also: nearly all actives have a fitted effect of over 40% in size. Also: potency is read from the fitted curve at half-maximal effect. As to activity, negative = cell killing: % is scaled to controls: 0 for no effect and ±100 for the full control effect. The settings on record: GBM patient neurospheres viability, ATP luminescence, 48 h. In a few lines:
(§2)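 Four patient lines of CD133+ GBM neurospheres were screened at several concentrations; hits were retested in those lines plus three slower-growing GBM lines, using 48-hour treatment and ATP-based viability.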

Assay [15] concerns astro. The assay is described as above. The settings on record: viability, ATP luminescence, 48 h; series mostly up to 45.9 µM. Summed up: as §2
Assay [16] concerns the target Nuclear receptor subfamily 1 group I member 2 (Rattus norvegicus) (UniProt Q9R1A7). The assay is described as follows: qHTS assay for small molecule activators of the rat pregnane X receptor (rPXR) signaling pathway (AID 651751; call rule not given here; also: 0% is about no effect). The settings on record: rPXR reporter cells, luciferase (One-Glo), 24 h.
Assay [17] in a line: qHTS assay for small molecule activators of the human pregnane X receptor (PXR) signaling pathway (AID 720659; call rule not given here; also: 0% is about no effect).
[18] abbreviates: at 45.9 µM (top of the series), tumour line B.
Setting [19] is: at 45.9 µM (top of the series), tumour line D.
[20] abbreviates: at 46 µM (top of the series), tumour line A.
[21] abbreviates: at 46.1 µM (top of the series), tumour line C.
The mark [22] stands for this setting: at 20 µM (top of the series), tumour line C.

“And” between values parts separate entries of the source, which are not always exact repeats. Identical values can stand only once. Unmarked numbers belong to inactive results. Inconclusive results are not listed. The source made the active and inactive calls. Unless noted, calls follow the shape of the dose curve; as a rule, active = well fitted curve in the direction sought with a large enough effect; inconclusive = small, poorly fitted or top-dose-only effect, or another doubt; inactive = no such curve, though single readings can be large; an effect the other way counts as inactive or inconclusive.

Nuclear receptor subfamily 1 group I member 2 (Rattus norvegicus), sequence (Q9R1A7 whole entry, looked up): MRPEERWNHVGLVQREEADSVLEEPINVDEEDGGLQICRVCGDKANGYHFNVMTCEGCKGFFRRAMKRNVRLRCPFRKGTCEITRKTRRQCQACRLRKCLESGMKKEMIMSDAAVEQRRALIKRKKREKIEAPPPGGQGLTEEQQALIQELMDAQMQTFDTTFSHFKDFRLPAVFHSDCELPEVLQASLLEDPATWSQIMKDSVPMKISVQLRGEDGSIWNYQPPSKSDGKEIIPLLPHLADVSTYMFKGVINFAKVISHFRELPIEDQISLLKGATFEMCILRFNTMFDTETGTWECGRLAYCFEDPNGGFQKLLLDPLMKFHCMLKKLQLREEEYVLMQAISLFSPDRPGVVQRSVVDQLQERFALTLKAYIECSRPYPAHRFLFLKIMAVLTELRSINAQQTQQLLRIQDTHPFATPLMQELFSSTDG

Consider `Nc1ccc(C(=O)O)c(O)c1`, for which the Potency result in [1], in assay [2], in assay [3], in [4], in [5] and in assay [6] was “inactive” throughout. Besides, the Potency result in assay [7], in assay [8], in assay [9], in assay [10], in [11] and in assay [12] was “inactive” in each case. Moreover, the Potency result in assay [13] and in assay [15] was “inactive” in each case. In addition, the activity, negative = cell killing in [14] (setting [18]) was -5.49%; in assay [14] (setting [19]) it was 3.71%; in assay [14] (setting [20]) it was -9.87%; in assay [14] (setting [21]), -6.08%.
For the compound `CC(C)OC(=O)c1cc(C(=O)OC(C)C)cc([N+](=O)[O-])c1`, the Potency result in assay [1], in assay [2], in [3], in assay [4], in assay [5] and in [6] was “inactive” each time. In addition, the Potency result in [7], in assay [8], in assay [9], in [10], in assay [12] and in assay [13] was “inactive” throughout. Besides, the Potency entry in [15] is “inactive”. Also, the activity, negative = cell killing was -39.8% in assay [14] (at 91.6 µM (top of the series), tumour line A); -8.41% in [14] (at 91.6 µM (top of the series), tumour line B); -19.6% in [14] (at 91.6 µM (top of the series), tumour line D); 10.5% in assay [14] (at 99.2 µM (top of the series), tumour line C). Besides, the max response in assay [16] was 14.5%. Besides, in [17], the compound was called inactive.
For the compound `CC(N)C(=O)OC(C)(C)Cc1ccc(Cl)cc1` (configuration not stated), the Potency result in assay [1], in assay [2], in assay [3], in [4], in assay [5] and in assay [6] was “inactive” in each case. In addition, the Potency result in [8], in assay [9], in assay [10], in [11], in [12] and in assay [13] was “inactive” throughout. In addition, the figures for the activity, negative = cell killing in assay [14] (setting [18]) and in [14] (setting [19]) were -21.1% and -21.2%, respectively. Moreover, the Potency in [14] (tumour line A) is 20 µM (active).
Regarding `Clc1ccccc1-c1nc(-c2ccncc2)no1`, the Potency result in assay [1], in assay [2] and in assay [3] was “inactive” each time. The Potency in assay [6] was 28.2 µM (active); in assay [11] it was 22.4 µM (active).
On to `c1ccc2sc(SSc3nc4ccccc4s3)nc2c1`, for which the Potency entry in [1], in [2], in assay [3], in assay [4], in assay [5] and in [6] was “inactive” each time. Besides, the Potency result in assay [7], in [8], in assay [9], in [10], in assay [11] and in assay [12] was “inactive” in each case. Moreover, the Potency result in assay [13] and in [15] was “inactive” each time. Also, the activity, negative = cell killing is -16.9% in assay [14] (setting [18]), -20.4% in assay [14] (setting [19]), -26.6% in assay [14] (setting [20]) and -28% in assay [14] (setting [21]). Moreover, the max response in assay [16] is -2.5% and 11.1%. In assay [17], the compound was classed as inactive.
For the compound `O=C(OCc1ccccc1)c1ccccc1`, the Potency result in [1], in [2], in [3], in assay [4], in [5] and in [6] was “inactive” in each case. For the same compound, the Potency result in assay [7], in assay [8], in [9], in [10], in assay [11] and in assay [12] was “inactive” each time. For the same compound, the Potency result in assay [13] is “inactive”. The activity, negative = cell killing in [14] (setting [18]) was -4.23%; in assay [14] (setting [19]), -19%; in assay [14] (setting [20]) it was -13.2%; in assay [14] (setting [21]) it was -10.1%. In assay [16], the max response was -3.55%. The call in assay [17] was inactive.
With `CCC1C(=O)OCC1Cc1cncn1C` (configuration not stated), the Potency entry in assay [1], in assay [2], in assay [3], in assay [4], in assay [5] and in assay [6] was “inactive” in each case. For the same compound, the Potency entry in assay [7], in assay [8], in [9], in [10], in [11] and in [12] was “inactive” each time. Also, the Potency result in [13] and in assay [15] was “inactive” throughout. Also, the activity, negative = cell killing in assay [14] (setting [18]) was -2.95%; in assay [14] (setting [19]), -8.25%; in assay [14] (setting [20]), -25.3%; in [14] (setting [21]) it was -11.8%.
Take `COc1cc(NC(C)CCCN)c2ncccc2c1` (configuration not stated): the Potency in assay [1] was 3.76 µM (active); in assay [14] (tumour line A), 10 µM (active). Moreover, the Potency entry in [2], in [3], in [4], in assay [5], in [6] and in assay [7] was “inactive” in each case. In addition, the Potency entry in assay [9], in assay [10], in assay [11], in [12], in assay [13] and in assay [15] was “inactive” each time. Also, the activity, negative = cell killing in assay [14] (setting [22]) was 6.33%.
With `Cc1[nH]cnc1CN1CCc2c(c3ccccc3n2C)C1=O`, the Potency result in assay [1], in assay [2], in [3], in assay [4], in assay [5] and in [6] was “inactive” in each case. Moreover, the Potency entry in assay [7], in assay [8], in [10], in assay [11], in assay [12] and in [13] was “inactive” each time. The Potency entry in assay [15] is “inactive”. For the same compound, the activity, negative = cell killing in assay [14] (setting [18]) is -8.52%; in [14] (setting [19]), -4.04%; in assay [14] (setting [21]) it was -28.6%. Besides, the Potency in [14] (tumour line A) is 10 µM (active).
On to `CN1CC(=O)N/C1=N/C(=O)Nc1cccc(Cl)c1`, for which the Potency entry in [1], in assay [2], in assay [3], in assay [4], in assay [5] and in [6] was “inactive” in each case. In addition, the Potency result in [7], in assay [8], in [9], in assay [10], in [11] and in assay [12] was “inactive” in each case. Further, the Potency result in assay [13] and in assay [15] was “inactive” in each case. The activity, negative = cell killing in [14] (setting [18]) is -4.72% and 3.17%; in assay [14] (setting [19]), -5.4% and -21.8%; in assay [14] (setting [21]), -23.8% and 2.92%.
Turning to `Cc1c(N)c(=O)n(-c2ccccc2)n1C`, the Potency entry in assay [1], in assay [2], in [3], in assay [4], in assay [5] and in assay [6] was “inactive” throughout. The Potency result in assay [7], in [8], in assay [9], in [10], in [11] and in [12] was “inactive” in each case. Besides, the Potency entry in [13] is “inactive”. Besides, the activity, negative = cell killing was -1.09% in assay [14] (setting [22]); -6% in [14] (at 21.2 µM (top of the series), tumour line B); -16.4% in assay [14] (at 21.2 µM (top of the series), tumour line D); -17.4% in assay [14] (at 21.3 µM (top of the series), tumour line A).
For `CCCCCCCC/C=C/C(=O)O`, the Potency entry in assay [1], in assay [2], in assay [3], in assay [4], in [5] and in assay [6] was “inactive” in each case. In addition, the Potency result in assay [7], in assay [8], in assay [9], in [10], in assay [11] and in assay [12] was “inactive” each time. Further, in [13], the Potency result is “inactive”.
Take `O=C(CS)Nc1ccccc1`: the Potency entry in assay [1], in [2], in assay [3], in [4], in assay [5] and in assay [6] was “inactive” throughout. Also, the Potency result in assay [7], in assay [8], in [9], in assay [10], in [11] and in assay [12] was “inactive” each time. For the same compound, the Potency result in assay [13] is “inactive”. Besides, the activity, negative = cell killing in assay [14] (setting [21]) was -39.6%. The Potency in assay [14] (tumour line D) was 12.6 µM (active).
As for `c1ccc(CCNc2nc(-c3ccccc3)cs2)cc1`, the Potency result in assay [1], in assay [2], in assay [3], in [4], in assay [5] and in assay [6] was “inactive” in each case. Further, the Potency result in assay [7], in [8], in assay [10], in assay [11], in assay [12] and in assay [13] was “inactive” in each case. For the same compound, the activity, negative = cell killing in assay [14] (setting [18]) is -22.5%. In assay [14] (tumour line A), the Potency is 14.1 µM (active).

Values taken from PubChem BioAssay (NCATS).
